Test results: PubChem BioAssay (NCI)
The panel holds about 83,000 compounds, 20% with a hit somewhere; the sample as a whole holds those more often.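 Cell lines were cultured in 96-well plates, exposed to a single compound concentration, and assessed for percent growth 48 hours later.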 Active and inactive are the calls of the source. How the source made its calls: active means growth percent below 10; inactive means the rest.

Key:
Experiment in all cases: NCI-60 one-dose screen, 48 h (100 = growth as untreated, 0 = no growth, -100 = all killed)
[1] = tested on: SR leukemia; settings: 10 µM unless noted
[2] = tested on: RPMI-8226 leukemia; settings: 10 µM
[3] = tested on: OVCAR-8 ovarian; settings: 10 µM unless noted
[4] = tested on: OVCAR-5 ovarian; settings: 10 µM unless noted
[5] = tested on: OVCAR-4 ovarian; settings: 10 µM unless noted
[6] = tested on: SK-OV-3 ovarian; settings: 10 µM
[7] = tested on: IGROV1 ovarian; settings: 10 µM unless noted
[8] = tested on: OVCAR-3 ovarian; settings: 10 µM unless noted
[9] = tested on: HS 578T breast; settings: 10 µM unless noted
[10] = tested on: NCI/ADR-RES ovarian; settings: 10 µM unless noted
[11] = tested on: T-47D breast; settings: 10 µM
[12] = tested on: BT-549 breast; settings: 10 µM unless noted
[13] = tested on: MDA-MB-435 melanoma; settings: 10 µM unless noted
[14] = tested on: SW-620 colon; settings: 10 µM unless noted
[15] = tested on: MCF7 breast; settings: 10 µM unless noted
[16] = tested on: HCT-116 colon; settings: 10 µM unless noted
[17] = tested on: HCC-2998 colon; settings: 10 µM unless noted
[18] = tested on: KM12 colon; settings: 10 µM unless noted

Measured: growth

COc1ccc(NC(=O)c2ccc3c(c2)nc(-c2ccc(Cl)cc2)n3-c2cc(C(C)(C)C)[nH]n2)cc1
inactive: [1] 79.7% | [2] 90.2% | [3] 89.3% | [4] 100% | [5] 72.7% | [6] 114% | [7] 88.7% | [8] 94.5% | [9] 62% | [10] 80.1% | [11] 74.5% | [12] 81.3% | [13] 88.9% | [14] 104% | [15] 83% | [16] 80.7% | [17] 112% | [18] 84%

COc1cc(C2=NN(c3ccc(S(N)(=O)=O)cc3)C(c3ccc(Cl)cc3)C2)cc(OC)c1OC (stereo unspecified)
active: [2] -5.03%
inactive: [1] 17.5% | [3] 40% | [4] 77.5% | [5] 42.4% | [6] 77.9% | [7] 60.9% | [8] 47.1% | [9] 58.4% | [10] 37.5% | [11] 20.4% | [12] 57.9% | [13] 29.2% | [14] 44.3% | [15] 25.2% | [16] 23.2% | [17] 45.9% | [18] 37.6%

COc1ccc(-c2c3c(N)c4c(nc3nc3c2c(C)nn3-c2ccccc2)CCCC4)cc1
active: [1] -25.8% | [2] -37.5%
inactive: [3] 83.1% | [4] 90.1% | [5] 45.1% | [6] 103% | [7] 90.1% | [8] 88.8% | [9] 92.5% | [10] 86.6% | [11] 84% | [12] 106% | [13] 77.5% | [14] 68.2% | [15] 58.5% | [16] 31.8% | [17] 100% | [18] 89.6%

O=C1c2ccccc2C(=O)c2c(Nc3ccc(CCO)cc3)ccc(O)c21
active: [1] -5.4% | [9] -21.7%
inactive: [2] 46.5% | [3] 74.1% | [4] 105% | [5] 72.5% | [6] 73.5% | [7] 45.4% | [8] 122% | [10] 82% | [11] 33.2% | [12] 53.3% | [13] 88.4% | [14] 65.8% | [15] 33.7% | [16] 68.6% | [17] 66.8% | [18] 76.2%

O=[N+]([O-])c1cc2c(cc1Br)C1C(C3C2C(Cl)(Cl)C(Cl)=C(Cl)C3(Cl)Cl)C(Cl)(Cl)C(Cl)=C(Cl)C1(Cl)Cl (stereo unspecified)
inactive: [1] 80.2% | [2] 88.1% | [3] 97% | [4] 102% | [5] 102% | [6] 101% | [7] 102% | [8] 95.6% | [9] 114% | [10] 94% | [11] 90.8% | [12] 93.1% | [13] 103% | [14] 115% | [15] 91.5% | [16] 89.7% | [17] 93.4% | [18] 106%

COc1ccc(-c2nc3sccn3c2/C=C/C(=O)c2cc(OC)c(OC)c(OC)c2)cc1OC
active: [8] 2.79% | [9] 3.84% | [10] -9.5% | [11] 4.81% | [12] 0.662% | [13] -30.5% | [15] 4.93% | [16] 7.36% | [18] -15.2%
inactive: [1] 14.6% | [2] 10.9% | [3] 25.6% | [4] 79.1% | [5] 21.9% | [6] 26.3% | [7] 34.1% | [14] 10.2% | [17] 40.3%

COc1cc(CNCCN2C(=O)c3ccc4c5c(ccc(c35)C2=O)C(=O)N(CCNCc2cc(OC)c(OC)c(OC)c2)C4=O)cc(OC)c1OC
active: [1] 0.859% | [2] -25.5% | [3] -47.3% | [4] -78.7% | [5] -70.9% | [6] -96.9% | [7] -53.5% | [8] -99.1% | [9] -60.7% | [10] -20.2% | [11] -56.2% | [12] -93.8% | [13] -63.4% | [14] -87.3% | [15] -59.4% | [16] -99.7% | [17] -100% | [18] -92.5%

CC(C)(C)[Si](C)(C)OC1[C@@H](COC(N)=O)O[C@@H](n2cnc3c(N)ncnc32)[C@H]1O[Si](C)(C)C(C)(C)C (stereo partly specified)
active: [1] -31.8%
inactive: [2] 21.6% | [3] 84.9% | [4] 99.2% | [5] 96.2% | [6] 91.7% | [7] 113% | [8] 75.6% | [9] 88.5% | [10] 87.4% | [11] 84.4% | [12] 106% | [13] 74.6% | [14] 100% | [15] 78.6% | [16] 90.1% | [17] 107% | [18] 76%

FC(F)(F)c1cc(CNc2nc(Cl)ncc2Br)cc(C(F)(F)F)c1
inactive: [1] 38.2% | [2] 70.9% | [3] 91.5% | [4] 96.6% | [5] 98.5% | [6] 81.1% | [7] 75% | [8] 85.6% | [9] 54.5% | [10] 92.7% | [11] 82.1% | [12] 90% | [13] 45.9% | [14] 103% | [15] 93.3% | [16] 96.1% | [17] 97.8% | [18] 71.2%

CC[Si](CC)(CC)OC1[C@@H](O[Si](CC)(CC)CC)[C@@H](CNC(=O)NC)O[C@H]1n1cnc2c(NC(=O)Nc3ccccc3)ncnc21 (stereo partly specified)
active: [2] 3.35%
inactive: [1] 14.8% | [3] 92.7% | [4] 93.6% | [5] 94.4% | [6] 98.2% | [7] 73.6% | [8] 66.6% | [9] 69.9% | [10] 91.8% | [11] 89.8% | [12] 104% | [13] 65.5% | [14] 71.6% | [15] 61.6% | [16] 51.9% | [17] 96.5% | [18] 60.8%

C=C(C)CCCC(C)CC#N (stereo unspecified)
inactive: [1] 90.8% | [2] 102% | [3] 106% | [4] 103% | [5] 105% | [6] 103% | [7] 107% | [8] 99.8% | [9] 110% | [10] 107% | [11] 92.7% | [12] 95.9% | [13] 104% | [14] 115% | [15] 99.3% | [16] 97.5% | [17] 104% | [18] 95%

COc1ccccc1CNCCCCCCCCCCCCN1C(=O)c2ccc3c4c(ccc(c24)C1=O)C(=O)N(CCCCCCCCCCCCNCc1ccccc1OC)C3=O
inactive: [4] 100% | [5] 92.3% | [6] 117% | [7] 83% | [8] 44.5% | [10] 85% | [11] 119% | [12] 70.5% | [13] 58% | [14] 74.1% | [15] 26.7% | [17] 80.9% | [18] 46.6%
active: [1] 7.77% | [2] 2.41% | [3] -60.9% | [9] -9.15% | [16] -43%

COc1cc(C2C3=C(COC3=O)N(CCO)c3cc4c(cc32)OCO4)cc(OC)c1O (stereo unspecified)
active: [8] -25.9% | [9] 3.31% | [13] -39.6%
inactive: [1] 21.5% | [2] 21.8% | [3] 42.8% | [4] 72% | [5] 48.3% | [6] 31.8% | [7] 36% | [10] 73.3% | [11] 35.3% | [12] 59.9% | [14] 14.8% | [15] 19.6% | [16] 16.7% | [17] 28.4% | [18] 20.9%

Cc1nc2cc(Nc3nc(Nc4ccc(F)cc4)nc(N4CCCC4)n3)ccc2n1Cc1ccccc1
inactive: [9] 30.6%
active: [1] -27.9% | [2] -47.4% | [3] -35.2% | [4] -54.8% | [5] 4.79% | [6] -2.81% | [7] -6.78% | [8] -84% | [10] -28% | [11] -31.3% | [12] -14% | [13] -74.2% | [14] -53.8% | [15] 3.05% | [16] -79.3% | [17] -59.2% | [18] -73.4%

Fc1ccccc1Nc1ccc2nnc(-c3ccncc3)n2n1
inactive: [1] 89.4% | [2] 95.4% | [3] 103% | [4] 97.3% | [5] 107% | [6] 107% | [7] 105% | [8] 108% | [9] 105% | [10] 99.2% | [11] 85.3% | [12] 101% | [13] 106% | [14] 106% | [15] 94.7% | [16] 99.5% | [17] 107% | [18] 112%

Cc1nc2cc(Nc3nc(Cl)nc(Nc4ccc(F)cc4)n3)ccc2n1Cc1ccccc1
active: [16] 3.88%
inactive: [1] 57.5% | [2] 15.3% | [3] 81.5% | [4] 86.3% | [5] 85.8% | [6] 95.9% | [7] 83% | [8] 94.2% | [9] 79.5% | [10] 95.6% | [11] 57% | [12] 90.6% | [13] 95.6% | [14] 84.8% | [15] 61.5% | [17] 94.5% | [18] 69.2%

COC1(OC)C2(Cl)C=C(c3ccccc3)C1(Cl)C(Cl)=C2Cl (stereo unspecified)
inactive: [1] 83.9% | [2] 92.4% | [3] 93.8% | [4] 101% | [5] 88.6% | [6] 90.3% | [7] 90% | [8] 107% | [9] 116% | [10] 98.9% | [11] 95.6% | [12] 88.2% | [13] 95.7% | [14] 115% | [15] 99.2% | [16] 79.3% | [17] 99.8% | [18] 109%
